# Source: PubChem BioAssay
# CDC25B CDK2 inh – primary biochemical HTRF screen for blockers of M-phase inducer phosphatase 2 binding to CDK2/cyclin A. 94,000 compounds, 0.72% hits. P30305+P24941. HTRF CDC25B-CDK2/CyclinA binding, anti-His/anti-Flag; stronger effect = higher value. AID 1259370, 2018. z-score (concentration not given with the values); in the data active = z-score above about 3.2
# TAR Tat displ – TAR RNA-Tat peptide displacers, HIV-1, primary screen, biochemical, FRET, FAM/TAMRA-labeled Tat. z-score (test concentration not listed). HIV-1 TAR RNA, Tat peptide displacement FRET; stronger effect = higher value. 100,000 compounds, 0.6% hits. AID 1259389, 2018; active = z-score of 3 or more in at least 2 runs
# * marks the source's active call; other numbers are inactive results; . = not tested or not shown. Sampled rows, rich in hits. Any-hit rate of the full collection: about 0.9%.
SMILES,CDC25B CDK2 inh,TAR Tat displ
Cc1cc2c3c(c1)C1C=CCC1C(C(=O)O)N3CC1CC=CC21 (stereo not given),-1.2,.
OC(COc1cccc2cccnc12)Cn1c2ccccc2c2ccccc21 (stereo not given),-0.9,-1.6
COc1ccc(NC(=O)C(C)Sc2nnc(Cc3c(C)nc4ccccn4c3=O)n2C)cc1 (stereo not given),16*,-0.14
Nc1ccc(-c2nc3cc(N)c(Cl)cc3[nH]2)cc1,-6.2,5.5*
COc1cc(C(=O)NC(NC(=S)Nc2cccc3ccccc23)C(Cl)(Cl)Cl)cc(OC)c1OC (stereo not given),5.1*,.
Nc1nc(N2CCCC2)nc(N2CCOCC2)c1[N+](=O)[O-],.,0.93
COc1cc(OC)c(Nc2ncnc3sc(C(=O)O)c(C)c23)cc1Cl,.,4.2*
COCCNc1cc(N2CCCCC2)c2noc3c2c1C(=O)c1ccccc1-3,1.7,8.1*
CC(C)(C)c1ccc(C(=O)Nc2nnc(SCc3cc(=O)n4ccsc4n3)s2)cc1,.,0.57
Cc1ccc2[nH]c(=O)c(CN(C(C)C)S(=O)(=O)c3ccccc3)cc2c1,-2.8,19*
COc1cc2c3c(c1OC)C1(C=CC(=O)C=C1)CC3N(C)CC2 (stereo not given),8.3*,-3
Cc1ccc(-c2nnc(SCc3cc(=O)c4ccccc4[nH]3)n2C)cc1,.,0.82
CN1CSC2=C(C#N)C(c3ccccc3)CC(=O)N2C1 (stereo not given),4.1,0.4
Cn1cc(S(=O)(=O)N2CCCC2)cc1C(=O)NCc1cccs1,.,2.3
O=C1NC(NS(=O)(=O)c2ccccc2)(C(F)(F)F)C(=O)N1c1ccc(F)c(Cl)c1 (stereo not given),18*,.
O=c1cc(O)c2sc3nc(-c4ccncc4)ccc3c2[nH]1,2.5,15*
CCOc1cc(C2CC(=O)N3CN(c4ccc(C)c(C)c4)CSC3=C2C#N)ccc1O (stereo not given),1.9,2.2
C=CCOc1ccc(C2NC(=O)NC(O)(C(F)(F)F)C2C(=O)c2cccs2)cc1 (stereo not given),-2.8,.
CC(C)NC(=O)c1ccc2c(c1)CCN2S(C)(=O)=O,-0.84,1.5
CC(c1ccccc1)N1CSC2=C(C#N)C(c3cccs3)CC(=O)N2C1 (stereo not given),4.4*,9.8*
O=C(NCc1cccnc1)c1ccc(Cn2c(SCc3ccc(F)cc3)nc3ccncc32)cc1,-1.9,1.9
CCOC(=O)C1CCCN(C(=O)c2sc3nc(C)nc(N4CCC(C)CC4)c3c2C)C1 (stereo not given),-0.42,.
Cc1nn(-c2ccc(Br)cc2)cc1-c1noc(C(=O)NC2CCCc3ccccc32)n1 (stereo not given),.,-0.63
CCCN1CCN(c2cc3c(cc2F)c(=O)c(S(=O)(=O)c2ccc(Cl)cc2)cn3CC)CC1,.,1.1
CC(C)CCN1CSC2=C(C#N)C(c3ccc(Cl)cc3)CC(=O)N2C1 (stereo not given),0.66,0.8
SMILES,CDC25B CDK2 inh,TAR Tat displ
CC1CCN(c2cc(C(=O)O)c3cc(N)ccc3n2)CC1,.,-6.2
O=c1[nH]c(Nc2ccccc2)cc2ccccc12,16*,-7.4
N#CC1=C2SCN(C3CCCCC3)CN2C(=O)CC1c1ccccc1 (stereo not given),-1.3,2.1
O=C(c1ccc(Br)cc1)C(O)c1c[nH]c2ccccc12 (stereo not given),0.22,1.2
COc1cc(-c2coc3cc(OC)c(OC)c(OC)c3c2=O)cc(OC)c1OC,.,3.2
Cn1c(=O)c2c(-c3ccccc3Br)n(-c3ccc4[nH]c(=O)[nH]c4c3)cc2n(C)c1=O,6.2*,2.3
Cn1c(=O)c2c(-c3ccccc3Br)n(-c3cccc4cccnc34)cc2n(C)c1=O,16*,-2.6
Nc1ncccc1NC(=O)CCC(=O)O,14*,0.11
Cn1c(=O)c2c(-c3cccc(Br)c3)n(C3CCCCC3)cc2n(C)c1=O,-0.14,1.1
CCc1cccc(C)c1Nc1c(-c2ccc(C)o2)nc2cnccn12,-0.94,-7.2
N#Cc1c(SCC(=O)Nc2cccc(F)c2)nc2c(c1-c1ccco1)CCCC2,-1.7,.
Cc1ccc(CNC(=O)NCc2cccn2Cc2c(C)cc(C)cc2C)cc1,.,1.6
FC(F)(F)C(=C(N=C(Cl)SOCc1ccccc1)C(F)(F)C(F)(F)F)C(F)(F)F,3.1,.
O=C1CC(c2ccc(-c3ccccc3)cc2)c2cc3c(cc2N1)OCCO3 (stereo not given),0.36,1.2
O=C(CCc1nnc2ccc(N3CCCCC3)nn12)NCc1ccc(CN2CCOCC2)o1,.,1.5
CCC(=O)n1/c(=N/C(=N)N)nc(C)c2ccc(C)cc21,9*,.
COc1ccc(Nc2cc(N3CCN(C)CC3)c3noc4c3c2C(=O)c2ccccc2-4)cc1,7.5*,0.88
Cc1cc(C)n(-c2nc3c(c(=O)n2CC(N)=O)CCCC3)n1,.,12*
Oc1ccc(CN2CCN(c3ccccc3)CC2)c2cccnc12,.,2.1
CC12OC(C(Br)C1Br)C1C(=O)OC(=O)C12 (stereo not given),6.1*,.
Cc1csc(NC(=O)CSc2nnc(-c3cc4ccccc4o3)n2-c2ccccc2)n1,.,1.3
CCOc1ccc(-c2cc(C(=O)O)c3cc(Br)ccc3n2)cc1,-2.4,1.9
COc1cccc(O)c1O,.,13*
O=C(Nc1ccc(S(=O)(=O)N2CCOCC2)cc1)c1nn(-c2cccc(Cl)c2)ccc1=O,-2,1.3
O=S(=O)(Nc1ccc2c(c1)N(S(=O)(=O)c1ccc(F)cc1)CCC2)c1ccc(F)cc1F,.,1.1
SMILES,CDC25B CDK2 inh,TAR Tat displ
CN(C)c1ccc(NC(=O)CCCC(=O)O)cc1,-4.2,1.7
CC1CCN(C(=O)C2CCC(Cn3c(=O)c4sccc4n(C)c3=O)CC2)CC1 (stereo not given),.,0.7
COc1cc(OC)cc(C(=O)Nc2c(C)nc3ccc(Cl)cn3c2=O)c1,.,1
Cc1ccc(Oc2nc3ccccc3n3c(C)nnc23)cc1C,0.64,.
CC1(C)CC(=O)C2=C(C1)Nc1ccccc1NC2c1cccc2ccccc12 (stereo not given),13*,.
Cc1c(Br)sc(Br)c1-c1ccccc1,-1.1,.
O=C(O)c1ccc2c(c1)[C@@H]1C=CC[C@@H]1[C@H](c1cccc(C(F)(F)F)c1)N2,-0.52,.
COC(=O)CC1C(C)(C)C(OC(C)=O)[C@@H]2[C@@H](OC(C)=O)[C@]34O[C@@]2(O)[C@]1(C)C3CC[C@]1(C)C4=CC(=O)O[C@H]1c1ccoc1 (stereo not given in full),.,1.1
CN(C)CCCNc1cc(N2CCN(c3ccc(F)cc3)CC2)c2noc3c2c1C(=O)c1ccccc1-3,7.4*,28*
Cc1nc2c(C)cccn2c(=O)c1Cc1nnc(SCC(=O)N2CCc3ccccc32)n1C,-0.77,-0.19
COc1cc(C2Nc3ccccc3S(=O)(=O)N2Cc2ccccc2)cc(OC)c1OC (stereo not given),-1.1,.
Cn1c(=O)n2ncnc2c2c3c(sc21)CCCC3,-0.78,.
CCOC(=O)c1[nH]c2sc3c(c2c1N)CCCC3,17*,5.2*
c1coc(-c2nc3ccccc3nc2-c2ccco2)c1,-0.23,.
COc1ccc(C2CC(=O)N3CN(Cc4ccco4)CSC3=C2C#N)cc1 (stereo not given),3.2*,1.8
CC(C)(C)c1ccc(C2Nc3cccc4cccc(c34)N2)cc1,-0.84,7.1*
